Activation and Potency data for 25 compounds are collected here from PubChem BioAssay (NCATS).

Inconclusive results are not listed. Unmarked numbers belong to inactive results. The source made the active and inactive calls. The call rests on the fitted dose curve; in most records, active means well fitted curve in the direction sought with a large enough effect; inconclusive means small, poorly fitted or top-dose-only effect, or another doubt; inactive means no such curve, though single readings can be large; an effect the other way counts as inactive or inconclusive. Peptide text beside a SMILES is read from it.

Assay [1] concerns the target Cellular tumor antigen p53 (Homo sapiens) (UniProt P04637). As to the kind of experiment: Primary qHTS for small molecule compounds that upregulate eGFP-tagged delta133p53alpha (in N-terminal) cells. (AID 2060322). Further: nearly all actives have a fitted effect of over 75% in size. Further: potency means the concentration at half of the fitted maximal effect.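 On Activation: cells pre-induced with doxycycline then dosed without doxycycline; series mostly up to about 56 µM; 0% = DMSO vehicle and 100% = reference activator.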 The following applies: NCI-H358 eGFP-delta133p53alpha fluorescence, 24 h; activation: active compounds read high. Put shortly: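 NCI-H358 cells pre-induced 24 h with 10 ng/ml doxycycline for eGFP-delta133p53alpha, plated dox-free and exposed 24 h at 37C to titrated compounds. Fixed, Hoechst-stained; gated GFP peak intensity by laser scanning cytometry, normalized to DMSO (0%) and 57.5 uM 5-azacytidine (100%).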

The target of assay [2] is Aldehyde dehydrogenase, mitochondrial (Homo sapiens) (UniProt P05091). As to the kind of experiment: qHTS for Inhibitors of the Aldehyde Dehydrogenase Family (ALDH2) Primary screen (AID 2061308).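 Further: plate controls were vehicle for no effect and reference inhibitor for full effect; nearly all actives have a fitted effect of over 55% in size.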
Assay [3] addresses Retinaldehyde dehydrogenase 3 (Homo sapiens) (UniProt P47895). As to the kind of experiment: qHTS for Inhibitors of the Aldehyde Dehydrogenase Family (ALDH1A3) Primary screen (AID 2061315).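 Further: plate controls were DMSO vehicle for no effect and reference inhibitor for full effect.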

Cellular tumor antigen p53 (Homo sapiens), sequence (P04637 whole entry, looked up): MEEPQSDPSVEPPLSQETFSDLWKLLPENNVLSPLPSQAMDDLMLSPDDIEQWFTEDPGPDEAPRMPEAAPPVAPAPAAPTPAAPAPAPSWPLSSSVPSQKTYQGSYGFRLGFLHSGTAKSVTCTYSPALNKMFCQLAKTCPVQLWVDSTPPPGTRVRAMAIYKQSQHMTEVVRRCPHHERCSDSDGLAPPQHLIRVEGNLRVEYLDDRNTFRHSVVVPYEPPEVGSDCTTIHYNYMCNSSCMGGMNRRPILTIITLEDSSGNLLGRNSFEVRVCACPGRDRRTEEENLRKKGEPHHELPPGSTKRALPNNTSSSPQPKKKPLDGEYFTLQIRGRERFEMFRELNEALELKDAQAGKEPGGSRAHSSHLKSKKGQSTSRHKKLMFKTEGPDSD

For `C=CC(C)(O)CCC1C(C)(O)CCC2C(C)(C)CCCC21C` (stereo not given), the activation in assay [1] is 9.82%. In addition, the Potency entry in assay [2] and in assay [3] was “inactive” in each case.

On to `CCCC(=O)O[C@@H]1[C@@H]2[C@@H](OC(C)=O)[C@]3(C)C(=O)[C@H]4[C@@H](OC(C)=O)C(C)(C)C[C@H]4[C@]3(C)C(=O)[C@@]2(OC(C)=O)C[C@@H]1C`, for which the activation in assay [1] is -10.7%. The Potency entry in assay [2] and in assay [3] was “inactive” each time.

Take `COc1cc(O)c2c(c1)C1=CC(O)C(O)CC1(C)OC2=O` (stereo not given): the activation in assay [1] is 2.29%. Moreover, the Potency result in assay [2] and in assay [3] was “inactive” in each case.

Turning to `CC(=O)NC(Cc1ccccc1)C(=O)NC(C(=O)O)C(C)C` (stereo not drawn) (Ac-Phe-Val-OH; configuration not given here), the activation in assay [1] is 0%. Further, the Potency result in assay [2] and in assay [3] was “inactive” in each case.

On to `CC(C)(O)CC(CO)NC(=O)CC(O)CC(=O)Cc1ccccc1` (stereo not given), for which the activation in assay [1] is 22.1%. In addition, the Potency entry in assay [2] and in assay [3] was “inactive” in each case.

Consider `C=C1C(=O)O[C@@H]2[C@H]1CC[C@H](C)C(CCC(=O)O)C2(C)O` (stereo not given in full), for which the Potency in assay [1] is 23.9 µM (active). Besides, the Potency entry in assay [2] and in assay [3] was “inactive” each time.

`O=C(CCCCCCCCC#CI)Oc1ccccc1`: in assay [1], the activation was -8.33%. In addition, the Potency result in assay [2] and in assay [3] was “inactive” throughout.

Turning to `CC(=O)/C=C/[C@H]1[C@](C)(O)[C@@H](O)[C@H](OC(C)=O)C2C(C)(C)CCC[C@@]21C` (stereo not given in full), in assay [1], the activation is -2.68%. In addition, the Potency result in assay [2] and in assay [3] was “inactive” throughout.

Consider `O=C(NCc1ccc(OC(F)(F)F)cc1)C1c2c(F)cccc2C(=O)N1CCc1ccccn1` (stereo not given), for which, in assay [1], the activation is 11.6%. Besides, the Potency result in assay [2] and in assay [3] was “inactive” each time.

As for `CCC(C)C(=O)OC1CC(O)C23C4OCC5(C(O)CC2C1(C)C(O)O4)C3C(=O)C(O)C1(C)C(O)(c2ccoc2)CC2OC251` (stereo not given), the activation in assay [1] is 5.34%. The Potency result in assay [2] and in assay [3] was “inactive” in each case.

For `C=C1C2=CC(O)C(C)C1(C)CC/C(C)=C/CCC1(C)OC1C2=O` (stereo not given), the activation in assay [1] is 0.763%. Also, the Potency entry in assay [2] and in assay [3] was “inactive” each time.

For `O=C1N(CC2CCCCN2)CCN1c1ccccc1` (stereo not given), the activation in assay [1] was 5.73%. Moreover, the Potency entry in assay [2] and in assay [3] was “inactive” each time.

In the case of `NC1CCCCN(c2c(F)cc3c(=O)c(C(=O)O)cn(C4CC4)c3c2Cl)C1` (stereo not given), the activation in assay [1] was -8.59%. The Potency entry in assay [2] and in assay [3] was “inactive” each time.

As for `C=C1C(=O)O[C@@H]2[C@H]1CCC(C)=C1CCC(=O)O[C@]12C`, the Potency in assay [1] is 12 µM (active). The Potency result in assay [2] and in assay [3] was “inactive” each time.

As to `C/C=C/c1cc(OC)c2c(c1)[C@@H](C)[C@@H](c1ccc(O)c(OC)c1)O2`, the activation in assay [1] is -16%. In addition, the Potency entry in assay [2] and in assay [3] was “inactive” throughout.

For the compound `O=C(Cn1c2ccccc2c2nc3n(c(=O)c21)CCS3)N1CCCC1`, the activation in assay [1] is 5.67%. For the same compound, the Potency entry in assay [2] and in assay [3] was “inactive” each time.

Consider `CC(/C=C/[C@]1(O)[C@@]2(C)CO[C@@]1(C)C[C@@H](O)C2)=C\C(=O)O[C@@H]1O[C@H](CO)[C@@H](O)[C@H](O)[C@H]1O`, for which the activation in assay [1] is -16.8%. Further, the Potency entry in assay [2] and in assay [3] was “inactive” each time.

For the compound `COC(=O)C1=CO[C@@H](O[C@@H]2O[C@H](CO)[C@@H](O)[C@H](O)[C@H]2O)/C(=C\CO)[C@@H]1CC(=O)OCCc1ccc(O)cc1`, the activation in assay [1] was -20.6%. The Potency result in assay [2] and in assay [3] was “inactive” throughout.

For `COC(=O)C1=CO[C@@H](O)C2C(CO)=CCC12` (stereo not given in full), the activation in assay [1] was 23%. Also, the Potency entry in assay [2] and in assay [3] was “inactive” in each case.

As to `COC(=O)C1=CO[C@@H](O[C@@H]2O[C@H](CO)[C@@H](O)[C@H](O)[C@H]2O)[C@H]2[C@@H]1C=C[C@]21C=C([C@H](C)OC(=O)/C=C/c2ccc(O[C@@H]3O[C@H](CO)[C@@H](O)[C@H](O)[C@H]3O)cc2)C(=O)O1`, the activation in assay [1] was -1.79%. Besides, the Potency entry in assay [2] and in assay [3] was “inactive” throughout.

Turning to `CC1CCC2C(C)(C)C(O)C(O)CC2(C)C12Cc1c(O)cc(CO)c(C=O)c1O2` (stereo not given), the activation in assay [1] is 0.763%. The Potency result in assay [2] and in assay [3] was “inactive” throughout.

For the compound `O=C(CCCN1CCN(c2ccc(F)cc2)CC1)NC1c2ccccc2CSc2ccccc21` (stereo not given), the activation in assay [1] was -15%. The Potency entry in assay [2] and in assay [3] was “inactive” in each case.

For the compound `COc1ccccc1-c1ccc(-c2cn(C(=O)N3CCCCC3Cc3ccccc3)nn2)cc1` (stereo not given), the activation in assay [1] was -5%. Besides, the Potency result in assay [2] and in assay [3] was “inactive” throughout.

With `CC1CC(=O)C2=C(O1)OC1(C)CCC3C(C)(C)C4OC4C(=O)C3(C)C1C2` (stereo not given), the activation in assay [1] was 16.1%. In addition, the Potency result in assay [2] and in assay [3] was “inactive” throughout.

On to `CNc1cccc(CCOc2ccc3c(c2)CN(CC(F)(F)F)C(=O)[C@H](CC(=O)O)C3)n1`, for which the activation in assay [1] is 2.86%. Further, the Potency entry in assay [2] and in assay [3] was “inactive” each time.
